The results in this text go back to PubChem BioAssay (NCATS).

Unmarked numbers belong to inactive results. Records with an inconclusive call do not appear. The source made the active and inactive calls. The call rests on the fitted dose curve; in most records, active means well fitted curve in the direction sought with a large enough effect; inconclusive means small, poorly fitted or top-dose-only effect, or another doubt; inactive means no such curve, though single readings can be large; an effect the other way counts as inactive or inconclusive. *1 amine or outer side, *2 acyl side, *3 side chain or, on linkers, in order; H or OH if unused. Where a SMILES comes first, the peptide text is derived from it. [ ]: non-standard residue; d: D form. X13 = O=C(C(CC(O)CO)O[*:1])[*:2]; NMeV = CN[CH](C(=O)O)C(C)C; NMeA = CN[CH](C)C(=O)O; βAla = NCCC(=O)O

In assay [1] the target is Glutathione peroxidase 1 (Homo sapiens) (UniProt P07203). Description: Primary qHTS Assay for Inhibitors of Recombinant Selenoprotein Glutathione Peroxidase 1 (GPX1) (AID 1845191). Further: nearly all actives have a fitted effect of over 65% in size. On activity, negative = inhibition: on the % scale 0 is the no-effect control and ±100 the full control effect. In outline:
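Recombinant GPX1 (10 nM final) was preincubated with compound for 30 min at room temperature, then reacted with 1 mM GSH, 0.5 mM CHP, 0.5 mM NADPH and 100 nM glutathione reductase; NADPH fluorescence (340/450 nm) was read at 0 and 15 min.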
A general note: qHTS replaces the single test concentration by a dilution series.

In assay [2] the target is Phospholipid hydroperoxide glutathione peroxidase GPX4 (Homo sapiens) (UniProt P36969). Description: Primary qHTS Assay for Inhibitors of Recombinant Selenoprotein Glutathione Peroxidase 4 (GPX4) (AID 1845192). Further: nearly all actives have a fitted effect of over 65% in size. On activity change, negative = inhibition: series mostly up to about 50 µM; on the % scale 0 is the no-effect control and ±100 the full control effect. In outline:
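GR-coupled readout: 100 nM GR, 1 mM GSH, 0.5 mM NADPH; NADPH fluorescence (ex 340/em 450 nm) read at t=0 and after 15 min RT. GPX4 200 nM, preincubated 30 min with compound; substrate 0.5 mM CHP.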

Assay [3] addresses Luciferin 4-monooxygenase (Photinus pyralis) (UniProt P08659). In words: Primary firefly luciferase (FLuc) qHTS assay for identification of artifact compounds. (AID 1845220). Further: nearly all actives have a fitted effect of over 60% in size.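 On activity change, negative = inhibition: series mostly up to about 54 µM; plate controls were DMSO vehicle for no effect and no enzyme for full effect.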 In outline:
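In this counter-screen for luciferase artifacts, test compounds met substrate (10 uM each luciferin and ATP) before 10 nM enzyme started the reaction. Light output was measured 5 min later.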

Assay [4] in a line: Primary fluorescence-based thiol-reactive (MSTI) qHTS assay for identification of artifact compounds. (AID 1845221). Further: nearly all actives have a fitted effect of over 65% in size. Further: potency means the concentration at half of the fitted maximal effect. In outline: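 A multi-concentration qHTS design tested compounds against 4 uM MSTI, pH 7.4 phosphate-buffered saline. Plates were protected from light for 1 h at room temperature before imaging fluorescence.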
In assay [5] the test system is Nanoluciferase (engineered Oplophorus gracilirostris luciferase). In words: Primary Nanoluciferase (NLuc) qHTS assay for identification of artifact compounds. (AID 1845222).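 Further: NLuc secreted into diluted conditioned medium of S16 cells; series mostly up to about 54 µM; 0% = DMSO and -100% = no enzyme.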 A digest of the protocol: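 Using secreted nanoluciferase in S16 culture medium (0.22 um filtered, 1:55 dilution), compounds were preincubated 15 min at RT. Signal was generated with Nano-Glo reagent (1:100) over 5 min.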

Assay [6] in a line: Primary redox qHTS assay for identification of artifact compounds. (AID 1845223).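 Further: 0% = DMSO and 100% = reference compound.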 In outline: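 Amplex Red (25 uM) and HRP (250 mU/mL) in HBSS, with compounds for 15 min, then 250 uM DTT for 30 min, room temperature, dark. Fluorescence 525/598 nm read; normalized to DMSO and 10 uM DA3003; Hill fit.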

Phospholipid hydroperoxide glutathione peroxidase GPX4 (Homo sapiens), sequence (P36969 whole entry, looked up): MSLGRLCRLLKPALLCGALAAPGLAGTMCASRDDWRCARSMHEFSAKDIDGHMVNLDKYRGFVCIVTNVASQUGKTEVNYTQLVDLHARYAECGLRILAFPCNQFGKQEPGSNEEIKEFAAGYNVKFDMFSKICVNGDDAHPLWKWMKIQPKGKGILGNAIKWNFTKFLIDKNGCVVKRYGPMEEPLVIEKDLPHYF
Glutathione peroxidase 1 (Homo sapiens), sequence (P07203 whole entry, looked up): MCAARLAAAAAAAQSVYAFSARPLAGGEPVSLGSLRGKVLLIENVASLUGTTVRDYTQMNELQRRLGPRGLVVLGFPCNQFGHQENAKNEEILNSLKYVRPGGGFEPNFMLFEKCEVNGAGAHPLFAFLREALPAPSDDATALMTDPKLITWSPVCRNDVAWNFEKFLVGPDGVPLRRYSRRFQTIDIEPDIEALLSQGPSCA

Take `C[C@@H]1O[C@@H](O[C@H]2[C@@H]3C=CO[C@@H](O[C@@H]4O[C@H](CO)[C@@H](O)[C@H](O)[C@H]4O)[C@@H]3[C@@]3(CO)O[C@@H]23)[C@H](OC(=O)/C=C/c2ccc(O)cc2)[C@H](O)[C@H]1O`: the Potency entry in assay [1], in assay [2], in assay [3], in assay [5] and in assay [6] was “inactive” throughout. The Potency in assay [4] is 3.54 µM (active).
For `CC(O)C/C=C/C=C/C(=O)OC1C=C2COC(=O)C2(O)C2(C)CCCC(C)(C)C12` (stereo unspecified), the Potency result in assay [1], in assay [2], in assay [3], in assay [4], in assay [5] and in assay [6] was “inactive” throughout.
Turning to `CCC(C)C1NC(=O)C2CCCN2C(=O)C(CC(O)CO)OC(=O)CCNC(=O)C(C)N(C)C(=O)C(C(C)C)N(C)C1=O` (stereo unspecified) (cyclo([X13]PI[NMeV][NMeA][βAla]); configuration not given here), the Potency result in assay [1], in assay [2], in assay [3], in assay [4], in assay [5] and in assay [6] was “inactive” in each case.
In the case of `CN1C(=O)N(c2cc(Cl)cc(Cl)c2)C(=O)[C@@]1(C)Cc1ccc(Br)cc1`, the Potency result in assay [1], in assay [2], in assay [3], in assay [4], in assay [5] and in assay [6] was “inactive” each time.
In the case of `C=Cc1ccc(O[C@@H]2O[C@H](CO[C@@H]3O[C@@H](C)[C@H](O)[C@@H](O)[C@H]3O)[C@@H](O)[C@H](O)[C@H]2O)cc1`, the Potency result in assay [1], in assay [2], in assay [3], in assay [5] and in assay [6] was “inactive” throughout. The Potency in assay [4] is 11.6 µM (active).
Consider `COc1ccc(-n2[nH]c3c(cnc4ccccc43)c2=O)cc1`, for which the Potency entry in assay [1], in assay [2], in assay [3], in assay [5] and in assay [6] was “inactive” each time. Further, the Potency in assay [4] was 4.74 µM (active).
As for `CCNC(=O)OC1CCN(c2nncc3cc(OC)c(OC)cc23)CC1`, the Potency entry in assay [1], in assay [2], in assay [3], in assay [4], in assay [5] and in assay [6] was “inactive” throughout.
As for `CC1=CCC2C(C)(C)CCCC2(C)C1CC12OC1C(O)C(CO)=CC2O` (stereo unspecified), the Potency entry in assay [1], in assay [2], in assay [3], in assay [4], in assay [5] and in assay [6] was “inactive” in each case.
`COc1ccc(/C=C/C(=O)O[C@@H]2[C@@H](OC(C)=O)[C@@H](OC(C)=O)[C@H](O[C@H]3[C@@H]4C=CO[C@@H](O[C@@H]5O[C@H](CO)[C@@H](O)[C@H](O)[C@H]5O)[C@@H]4[C@@]4(CO)O[C@@H]34)O[C@H]2C)cc1`: the Potency entry in assay [1], in assay [2], in assay [3], in assay [4], in assay [5] and in assay [6] was “inactive” each time.
As to `Cc1ccccc1-c1cc(N2CCN(C)CC2)ncc1N(C)C(=O)C(C)(C)c1cc(C(F)(F)F)cc(C(F)(F)F)c1`, the Potency result in assay [1], in assay [2], in assay [3], in assay [4], in assay [5] and in assay [6] was “inactive” in each case.
For `CCN(CCN(C)C)C(=O)CNCc1cc(C(N)=O)ccn1`, the Potency entry in assay [1], in assay [2], in assay [3], in assay [4], in assay [5] and in assay [6] was “inactive” throughout.
On to `CC(=O)NC1C(OC2CCC3(C)C(CCC4(C)C3CC=C3C5CC(C)(C)CCC5(C(=O)O)C(O)CC34C)C2(C)C)OC(CO)C(O)C1O` (stereo unspecified), for which the Potency entry in assay [1], in assay [2], in assay [3], in assay [4], in assay [5] and in assay [6] was “inactive” each time.
Take `C=C1CC/C=C(/CO)C(=O)C[C@@H]2[C@@H]1C[C@@]2(C)COC(C)=O`: the Potency entry in assay [1], in assay [2], in assay [3], in assay [5] and in assay [6] was “inactive” each time. The Potency in assay [4] was 11.9 µM (active).
With `CC(C)C1(O)C=C2C(=O)CC3C(C)(C(=O)O)CCCC3(C)C2CC1` (stereo unspecified), the Potency result in assay [1], in assay [2], in assay [3], in assay [4], in assay [5] and in assay [6] was “inactive” in each case.
Turning to `COc1cc(Cc2cnc(N)nc2N)c(C(C)C)cc1OC`, the Potency entry in assay [1], in assay [2], in assay [3], in assay [4], in assay [5] and in assay [6] was “inactive” throughout.
With `CC(/C=C/C=C(\C)C(=O)O[C@@H]1O[C@H](CO[C@@H]2O[C@H](CO)[C@@H](O)[C@H](O)[C@H]2O)[C@@H](O)[C@H](O)[C@H]1O)=C\C=C\C=C(C)\C=C\C=C(/C)C(=O)O[C@@H]1C[C@](O)(C(=O)O)C[C@@H](O)[C@H]1OC(=O)/C=C/c1ccc(O)c(O)c1`, the Potency result in assay [1] and in assay [2] was “inactive” throughout. Also, the activity change, negative = inhibition in assay [3] was -0.112% [at 11.6 µM]. The Potency in assay [4] is 0.45 µM (active). The activity, negative = inhibition in assay [5] was -29.7% [at 11.6 µM]. Also, the redox activity (% of DA3003) in assay [6] was -7.98% [at 11.5 µM].
Take `CC1CCC2(C(=O)O)CCC3(C)C(=CCC4C5(C)C[C@@H](O)[C@@H](O)C(C)(CO)C5CCC43C)C2C1(C)O` (stereo partly specified): the Potency entry in assay [1], in assay [2], in assay [3], in assay [4], in assay [5] and in assay [6] was “inactive” in each case.
Turning to `COC(=O)C1=CO[C@@H](O[C@@H]2O[C@H](CO)[C@@H](O)[C@H](O)[C@H]2O)[C@@H]2[C@@H](C)[C@@H](O)C(O)[C@H]12` (stereo partly specified), the Potency entry in assay [1], in assay [2], in assay [3], in assay [4], in assay [5] and in assay [6] was “inactive” in each case.
Regarding `O=C(C1OC1/C=C/c1ccc2c(c1)OCO2)N1CCCCC1` (stereo unspecified), the Potency entry in assay [1], in assay [2], in assay [3], in assay [4], in assay [5] and in assay [6] was “inactive” in each case.
Take `COC(=O)C1=COC(OC2OC(CO)C(O)C(O)C2O)C2C(COC(=O)/C=C/c3ccc(O)c(O)c3)C(O)C(O)C12` (stereo unspecified): the Potency entry in assay [1], in assay [2], in assay [3], in assay [5] and in assay [6] was “inactive” in each case. The Potency in assay [4] was 2.51 µM (active).
With `CC(=O)c1[nH]cc(CCC(=O)O)c1CC(=O)O`, the Potency entry in assay [1], in assay [2], in assay [3], in assay [4], in assay [5] and in assay [6] was “inactive” throughout.
